Experimental data from PubChem BioAssay (EPA / NIEHS).
Calls of active or inactive are those of the source. How the source made its calls: active means hit-call score of the fitted dose curve at least 0.9, where 1 is the maximum; inactive means score below 0.9.

Assays:
[1] = APR_HepG2_P-H2AX_72hr: Apredica 72-hour HepG2 Assay for H2AX Phosphorylation (AID 2282916); details: imaging, actives raise or lower the signal;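 further: phospho-histone H2A.x immunostain intensity per cell marking DNA damage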
Summary of the method: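 HepG2; cpd 0.39–200 uM ×10 conc, duplicates; 0.5% DMSO; 72 hr. Fix 3.7% formaldehyde 30 min RT, 0.5% Triton X-100 10 min. Anti-phospho-H2A.x 1:200 + Hoechst 2 ug/mL, 60 min RT; ArrayScan imaging.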

[2] = APR_HepG2_MitoMembPot_72hr: Apredica 72-hour HepG2 Assay for Mitochondrial Membrane Potential (AID 2282917); details: imaging, actives raise or lower the signal
Summary of the method: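 Membrane potential read by MitoTracker Red CMXRos (250 nM, 30 min, pre-fixation) fluorescence imaging of HepG2 after 72 hr exposure. Ten concentrations, 0.39–200 uM, duplicate wells, 0.5% DMSO; fitted in both directions against DMSO baseline.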

[3] = APR_HepG2_MitoticArrest_72hr: Apredica 72-hour HepG2 Assay for Mitotic Arrest (AID 2282918); details: high-content imaging, actives raise or lower the signal
Summary of the method: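 HepG2, 72 hr exposure, 0.39–200 uM in duplicate, 0.5% v/v DMSO final. Formaldehyde-fixed, Triton-permeabilized, anti-phospho-histone H3/FITC plus Hoechst. ArrayScan imaging at 20x; curves fit bidirectionally against DMSO baseline.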

[4] = APR_HepG2_MicrotubuleCSK_72hr: Apredica 72-hour HepG2 Assay for Microtubule CSK Stabilty (AID 2282919); details: HepG2 microtubule cytoskeleton, high-content imaging, actives raise or lower the signal
Summary of the method: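 Read-out is tubulin fluorescence intensity from high-content imaging of HepG2 cells, with nuclei identified by Hoechst 33342. Treatment lasts 72 h at 0.39–200 uM, and curves are fitted bidirectionally against the DMSO negative control.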

[5] = APR_HepG2_P-H2AX_24hr: Apredica 24-hour HepG2 Assay for H2AX Phosphorylation (AID 2282920); details: high-content imaging, actives raise or lower the signal
Summary of the method: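 HCS fluorescence imaging of phospho-H2A.x immunostain (with Hoechst 33342 nuclear counterstain) in HepG2 after 24 hr compound exposure; 10 concentrations, 0.39–200 uM, duplicate wells, 0.5% v/v DMSO. Gain or loss of signal fitted relative to DMSO baseline.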

[6] = APR_HepG2_StressKinase_72hr: Apredica 72-hour HepG2 Assay for Stress Kinase (AID 2282921); details: HepG2 stress kinase (phospho-c-Jun) imaging, actives raise or lower the signal
Summary of the method: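 Dose 0.39–200 uM (10 pts, duplicate), 0.5% DMSO; 72 h; fix 3.7% formaldehyde 30 min RT; Triton permeabilize; anti-phospho-c-Jun/Cy3 + Hoechst 60 min RT; image 20x; fit gain/loss vs DMSO.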

[7] = APR_HepG2_MitoMass_72hr: Apredica 72-hour HepG2 Assay for Mitochondrial Mass (AID 2282924); details: high-content imaging, actives raise or lower the signal;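 further: MitoTracker Red CMXRos stain intensity per cell imaged as mitochondrial mass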
Summary of the method: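 HepG2, 72 hr cmpd, 10 conc 0.39–200 uM in dup, DMSO 0.5% v/v. MitoTracker Red CMXRos 250 nM 30 min pre-fix; formaldehyde 3.7% fix 30 min RT. HCS imaging, gain/loss fit vs DMSO.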

[8] = APR_HepG2_NuclearSize_72hr: Apredica 72-hour HepG2 Assay for Nuclear Size (AID 2282925); details: high-content imaging, actives raise or lower the signal
Summary of the method: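 HepG2; cpd 0.39–200 uM, 10 conc, duplicate; 72 h; DMSO 0.5% v/v; fix 3.7% formaldehyde 30 min RT; Triton permeabilization; Hoechst 2 ug/mL; HCS imaging 20x; nuclear diameter; gain/loss fit vs DMSO.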

[9] = ATG_CRE_CIS: Attagene CIS-FACTORIAL HepG2 Assay for human cAMP Responsive Element (CRE) binding protein 3 (AID 2282926); details: HepG2 CRE cis-reporter, Attagene multiplexed mRNA; actives raise or lower the signal
Summary of the method: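 Endogenous CRE-binding activity in HepG2 is reported through a cis-regulated transfected reporter. Following a day of exposure, mRNA levels are determined by reverse transcription PCR and fluorescent fragment analysis; fits run in both directions versus DMSO.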

[10] = biological target: CCAAT/enhancer-binding protein beta (Homo sapiens) (UniProt P17676); assay: ATG_C_EBP_CIS: Attagene CIS-FACTORIAL HepG2 Assay for human CCAAT/Enhancer Binding Protein (C/EBP) beta (AID 2282927); details: HepG2 Attagene cis-factorial transcription factor reporter; actives raise or lower the signal
CCAAT/enhancer-binding protein beta (Homo sapiens), sequence (P17676 whole entry, looked up, the tested form may be a part): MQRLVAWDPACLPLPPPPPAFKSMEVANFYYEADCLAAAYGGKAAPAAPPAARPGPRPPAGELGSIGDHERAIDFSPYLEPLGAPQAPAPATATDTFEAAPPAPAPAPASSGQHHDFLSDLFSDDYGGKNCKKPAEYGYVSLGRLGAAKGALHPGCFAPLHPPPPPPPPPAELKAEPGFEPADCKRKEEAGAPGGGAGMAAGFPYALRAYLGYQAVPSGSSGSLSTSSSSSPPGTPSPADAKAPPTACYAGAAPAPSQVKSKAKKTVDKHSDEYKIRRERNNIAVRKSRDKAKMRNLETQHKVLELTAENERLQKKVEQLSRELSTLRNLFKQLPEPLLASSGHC
Summary of the method: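 Endogenous C/EBPb-driven reporter transcripts measured in transfected human HepG2 cells at 24 h via RT-PCR and capillary electrophoresis of labelled fragments. Activity fitted in both directions relative to DMSO baseline.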

[11] = ATG_CMV_CIS: Attagene CIS-FACTORIAL HepG2 Assay for human CMV (Internal Marker) (AID 2282928); details: HepG2 CMV promoter reporter, transcription factor profiling; actives raise or lower the signal;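 further: endpoint acts as a background internal control marker rather than a target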
Summary of the method: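 After transient transfection of HepG2 with reporter transcription units driven by cis-regulatory promoters, cells receive test chemical for 24 h. Labeled reporter amplicons, digested with HpaI, are sized and quantified by capillary electrophoresis against DMSO.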

[12] = ATG_DR4_LXR_CIS: Attagene CIS-FACTORIAL HepG2 Assay for human Liver X Receptor (LXR), DR4 submotif (AID 2282929); details: HepG2 Attagene DR4 cis-reporter, mRNA transcription; actives raise or lower the signal
Summary of the method: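 Transiently transfected HepG2 liver cells; cis-regulated reporters; 24 h dosing. RT-PCR plus CE read-out of reporter mRNA. DMSO baseline, bidirectional curve fitting.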

[13] = biological target: Aryl hydrocarbon receptor (Homo sapiens) (UniProt P35869); assay: ATG_Ahr_CIS: Attagene CIS-FACTORIAL HepG2 Assay for human Aryl Hydrocarbon Receptor (Ahr) (AID 2282930); details: HepG2 AhR cis-factorial reporter transcription; actives raise or lower the signal
Aryl hydrocarbon receptor (Homo sapiens), sequence (P35869 whole entry, looked up): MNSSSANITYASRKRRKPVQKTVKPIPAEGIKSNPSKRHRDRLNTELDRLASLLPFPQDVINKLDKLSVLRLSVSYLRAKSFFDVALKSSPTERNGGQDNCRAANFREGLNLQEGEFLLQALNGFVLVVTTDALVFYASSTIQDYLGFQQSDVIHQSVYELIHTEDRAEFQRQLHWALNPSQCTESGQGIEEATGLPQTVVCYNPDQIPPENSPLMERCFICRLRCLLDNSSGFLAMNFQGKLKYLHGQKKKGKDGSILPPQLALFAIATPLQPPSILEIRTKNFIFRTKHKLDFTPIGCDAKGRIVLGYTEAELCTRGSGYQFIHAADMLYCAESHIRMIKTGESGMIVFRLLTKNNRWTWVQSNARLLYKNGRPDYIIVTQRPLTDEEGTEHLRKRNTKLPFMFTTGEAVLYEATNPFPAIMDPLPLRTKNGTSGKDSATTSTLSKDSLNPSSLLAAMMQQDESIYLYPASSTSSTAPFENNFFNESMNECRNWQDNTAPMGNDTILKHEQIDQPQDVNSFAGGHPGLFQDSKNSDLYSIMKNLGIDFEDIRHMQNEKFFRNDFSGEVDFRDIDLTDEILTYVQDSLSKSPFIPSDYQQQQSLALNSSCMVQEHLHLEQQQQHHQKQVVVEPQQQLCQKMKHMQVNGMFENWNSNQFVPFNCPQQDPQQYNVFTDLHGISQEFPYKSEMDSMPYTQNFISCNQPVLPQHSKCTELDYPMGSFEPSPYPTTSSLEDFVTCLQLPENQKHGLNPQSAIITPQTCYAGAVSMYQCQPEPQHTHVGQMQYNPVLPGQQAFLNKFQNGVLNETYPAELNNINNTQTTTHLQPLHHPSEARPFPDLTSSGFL
Summary of the method: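 Reporter mRNA levels, quantified by RT-PCR and fluorescent capillary electrophoresis, reflect endogenous AhR transcriptional activity in HepG2 cells carrying transfected cis-promoter reporter constructs. Readout at 24 h post-dose; gain or loss fitted against DMSO baseline.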

[14] = ATG_AP_1_CIS: Attagene CIS-FACTORIAL HepG2 Assay for human Activator Protein 1 (AP-1) (AID 2282931); details: HepG2 Attagene cis-factorial AP-1 reporter mRNA; actives raise or lower the signal
Summary of the method: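 We transfected HepG2 cells transiently with a set of cis-regulated reporter transcription units, dosed them for 24 h, and quantified reporter mRNA via RT-PCR and capillary electrophoresis, scoring gain or loss of signal relative to DMSO.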

[15] = ATG_AP_2_CIS: Attagene CIS-FACTORIAL HepG2 Assay for human Activator Protein 2 (AP-2) (AID 2282932); details: HepG2 AP-2 cis-reporter, Attagene transcription factor profiling; actives raise or lower the signal
Summary of the method: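 HepG2, transient MRTU transfection, cis-regulated reporters; 24 h compound exposure; RNA isolated, RT-PCR, 6-FAM labelling, HpaI digest, CE fluorescence. DMSO = negative control/baseline, bidirectional fit.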

[16] = ATG_BRE_CIS: Attagene CIS-FACTORIAL HepG2 Assay for human Bone Morphogenetic Protein (BMP) Response Element (BRE) (AID 2282933); details: HepG2 BMP response element reporter, Attagene transcription factor profiling; actives raise or lower the signal
Summary of the method: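 Endogenous transcription factor activity at a BMP response element was monitored in transfected HepG2 cells 24 h after dosing. Fluorescent RT-PCR products were resolved by capillary electrophoresis, and activity was fitted in both directions versus DMSO.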

[17] = APR_HepG2_p53Act_72hr: Apredica 72-hour HepG2 Assay for p53 Activation (AID 2282923); details: high-content imaging, actives raise or lower the signal;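 further: average cellular p53 protein immunofluorescence intensity in HepG2 cells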
Summary of the method: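 10-pt conc. 0.39–200 uM, duplicate, 0.5% DMSO; 72 hr exposure; 3.7% formaldehyde fix, 0.5% Triton perm; sheep anti-p53/Cy5 + Hoechst; ArrayScan 20x, 6 images/well; gain/loss fit vs DMSO.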

[18] = biological target: Transcription factor E2F1 (Homo sapiens) (UniProt Q01094); assay: ATG_E2F_CIS: Attagene CIS-FACTORIAL HepG2 Assay for human E2F Transcription Factor 1 (AID 2282935); details: HepG2 Attagene cis-reporter, E2F reporter RNA transcripts; actives raise or lower the signal
Transcription factor E2F1 (Homo sapiens), sequence (Q01094 whole entry, looked up): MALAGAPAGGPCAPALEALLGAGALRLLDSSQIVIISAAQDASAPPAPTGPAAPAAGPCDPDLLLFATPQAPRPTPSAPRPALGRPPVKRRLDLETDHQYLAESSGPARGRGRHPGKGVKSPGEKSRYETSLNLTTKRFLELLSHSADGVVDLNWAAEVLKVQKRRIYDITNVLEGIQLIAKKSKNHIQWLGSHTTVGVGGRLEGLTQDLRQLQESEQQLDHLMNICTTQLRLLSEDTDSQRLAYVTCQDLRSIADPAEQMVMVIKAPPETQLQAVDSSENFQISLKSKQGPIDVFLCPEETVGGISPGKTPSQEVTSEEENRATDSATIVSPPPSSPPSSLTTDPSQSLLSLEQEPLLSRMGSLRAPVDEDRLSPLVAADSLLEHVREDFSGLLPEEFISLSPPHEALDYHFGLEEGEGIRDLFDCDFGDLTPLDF
Summary of the method: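 Cis-element reporter mRNA induction in transiently transfected HepG2, 24 h exposure. Activity fitted in both directions relative to DMSO negative control.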

[19] = biological target: Retinoic acid receptor alpha (Homo sapiens) (UniProt P10276); assay: ATG_DR5_RAR_CIS: Attagene CIS-FACTORIAL HepG2 Assay for human Retinoic Acid Receptor Alpha (RARE), DR5 submotif (AID 2282934); details: HepG2 Attagene cis-factorial RARE DR5 reporter, mRNA; actives raise or lower the signal;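 on AC50: reporter responds to endogenous RAR alpha beta and gamma in HepG2 not RARA alone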
Retinoic acid receptor alpha (Homo sapiens), sequence (P10276 whole entry, looked up): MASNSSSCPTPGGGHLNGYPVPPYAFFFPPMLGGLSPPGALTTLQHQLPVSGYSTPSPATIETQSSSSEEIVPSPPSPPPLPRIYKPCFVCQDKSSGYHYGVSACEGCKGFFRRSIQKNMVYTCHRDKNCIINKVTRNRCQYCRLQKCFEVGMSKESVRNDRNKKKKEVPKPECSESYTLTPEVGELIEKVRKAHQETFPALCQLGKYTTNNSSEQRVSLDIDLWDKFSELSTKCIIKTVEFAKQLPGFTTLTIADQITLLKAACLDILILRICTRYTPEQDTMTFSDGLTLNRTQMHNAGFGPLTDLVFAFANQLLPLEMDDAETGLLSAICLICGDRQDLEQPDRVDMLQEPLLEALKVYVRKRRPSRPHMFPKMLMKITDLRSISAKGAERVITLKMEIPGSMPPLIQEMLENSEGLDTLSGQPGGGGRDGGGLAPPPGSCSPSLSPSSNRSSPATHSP
Summary of the method: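 Reporter transcripts from a DR5-regulated unit, measured via RT-PCR plus capillary electrophoresis, reflect endogenous RAR activity in transiently transfected human HepG2 liver cells. Exposure lasted 24 h; gain or loss of signal scored against DMSO.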

[20] = APR_HepG2_StressKinase_24hr: Apredica 24-hour HepG2 Assay for Stress Kinase (AID 2282922); details: HepG2 stress kinase (phospho-c-Jun) imaging, actives raise or lower the signal
Summary of the method: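 HepG2, 24 hr dosing, 0.39–200 uM in duplicate, 0.5% DMSO; formaldehyde fix (3.7%), 0.5% Triton X-100; anti-phospho-c-Jun + Cy3 secondary, Hoechst counterstain; ArrayScan imaging; bidirectional curve fit vs DMSO baseline.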

Measured: AC50

Cc1occc(=O)c1O
not listed: [17] | [18] | [19] | [20]
inactive: all other assays above

CCCCCCCCCCCCCCOS(=O)(=O)O
active: [1] 110 µM | [2] 110 µM | [3] 98.5 µM | [5] 114 µM | [17] 111 µM | [7] 121 µM
not listed: [8] | [13] | [14] | [19] | [20]
inactive: all other assays above

CC(C)OC(=O)C(C)(C)Oc1ccc(C(=O)c2ccc(Cl)cc2)cc1
active: [11] 67.9 µM | [12] 61 µM | [16] 45.7 µM
not listed: [13] | [14] | [17] | [20]
inactive: all other assays above

CCCCCCC(CCCCCCCCCCC(=O)OCC(COC(C)=O)OC(C)=O)OC(C)=O (stereo not given)
active: [3] 39.8 µM | [11] 35.6 µM
not listed: [8] | [13] | [18] | [19] | [20]
inactive: all other assays above

Cc1cc(Cc2ccc(N)c(C)c2)ccc1N
active: [7] 67.3 µM
not listed: [8] | [13] | [20]
inactive: all other assays above

COC(=O)CCC(=O)OC
not listed: [5] | [8] | [13] | [19]
inactive: all other assays above

CC(C)NCC(O)c1ccc(O)c(O)c1 (stereo not given)
active: [1] 86.8 µM | [13] 64.9 µM
not listed: [14] | [17] | [18] | [19] | [20]
inactive: all other assays above

O=C(N[C@@H](c1ccccc1)[C@@H]1CCCCN1)c1cccc(C(F)(F)F)c1Cl
active: [1] 6.64 µM | [3] 9.47 µM | [5] 14.3 µM | [7] 34.3 µM | [9] 25.4 µM | [11] 12.1 µM | [15] 33 µM | [19] 20.9 µM
inactive: [2] | [4] | [6] | [8] | [10] | [12] | [16]
